Compounds without any hit were thinned out: in the full panel of roughly 83,000, 20% have a hit.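 Percent growth is the endpoint: 0 to 100 indicates growth inhibition (40 means 60% inhibition), 0 means no net growth, and negative values indicate cell death.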 Unmarked numbers belong to inactive results. Activity calls are given as the source filed them. How the source made its calls: active means growth percent below 10; inactive means the rest.

Consider 15 compounds from PubChem BioAssay (NCI).

Among the test systems are T-47D breast; BT-549 breast; MDA-MB-435 melanoma; SW-620 colon; MCF7 breast; HCT-116 colon; HCC-2998 colon; KM12 colon.
What all share (experiment): NCI-60 one-dose screen, 48 h (100 = growth as untreated, 0 = no growth, -100 = all killed)
Holding throughout (details): 10 µM unless noted

As for `c1ccc([Se]CCCN2CCN(CCC[Se]c3ccccc3)CC2)cc1`, the growth with T-47D breast was 111%; in the test on BT-549 breast, 125%; with MDA-MB-435 melanoma it was -44.2% (active); with SW-620 colon, 101%; with MCF7 breast, 110%; in the test on HCT-116 colon, 74.5%. Further, the growth with HCC-2998 colon is 115%; with KM12 colon, 109%.

In the case of `C=CCn1c(SCC(=O)Nc2ccc(C(=O)/C=C/c3cc(OC)c(OC)c(OC)c3)cc2)nnc1-c1ccc(OC)cc1`, the growth in the test on T-47D breast is -2.4% (active); with BT-549 breast it was -23.8% (active); with MDA-MB-435 melanoma, -38.1% (active); in the test on SW-620 colon, -6.73% (active); with MCF7 breast it was 0.763% (active); in the test with HCT-116 colon, -29.4% (active). For the same compound, the growth with HCC-2998 colon is -65.8% (active); in the test with KM12 colon, -33.7% (active).

Regarding `CCCOC(=O)c1ccc([N+](=O)[O-])o1`, the growth in the test on T-47D breast was 114%; in the test with BT-549 breast, 127%; in the test on MDA-MB-435 melanoma, 107%; in the test on SW-620 colon, 97.2%; in the test with MCF7 breast, 94.2%; in the test with HCT-116 colon, 105%. In addition, the growth is 121% with HCC-2998 colon and 101% in the test on KM12 colon.

In the case of `C[C@@H]1CC2C3C[C@H](F)C4=CC(=O)C=C[C@]4(C)[C@@]3(F)[C@@H](O)C[C@]2(C)[C@@]1(O)C(=O)CO` (stereo not given in full), the growth in the test on T-47D breast was 100%; with BT-549 breast it was 81.2%; in the test with MDA-MB-435 melanoma, 93.3%; in the test with SW-620 colon it was 105%; in the test on MCF7 breast it was 93.9%; in the test with HCT-116 colon, 101%. Besides, the growth with HCC-2998 colon was 98.8%; in the test with KM12 colon, 97.4%.

For `O=C(NCCNc1nccc(-c2c(-c3cccc(O)c3)nc3sccn23)n1)Nc1cc(C(F)(F)F)cc(C(F)(F)F)c1`, the growth was 72% with T-47D breast; 87.6% in the test on BT-549 breast; 9.9% (active) with MDA-MB-435 melanoma; 73.5% with SW-620 colon; 67.5% in the test with MCF7 breast; 66.3% in the test on HCT-116 colon. In addition, the growth in the test with HCC-2998 colon was 65.5%; with KM12 colon, 43.1%.

For `O=c1c2ccccc2sc2c(NCCCNCCO)nc3ccccc3c12`, the growth in the test on T-47D breast is 65.9%; with BT-549 breast, 72.3%; with MDA-MB-435 melanoma, 5.01% (active); in the test on SW-620 colon, -62.4% (active); with MCF7 breast, -72.9% (active); with HCT-116 colon, -57.5% (active). Moreover, the figures for the growth in the test on HCC-2998 colon and in the test with KM12 colon were -49.2% (active) and 6.31% (active), respectively.

On to `FC(F)(F)c1cn(CC2CNC2)c2ncnc(Cl)c12`, for which the growth was 102% in the test with T-47D breast; 125% in the test on BT-549 breast; 109% in the test on MDA-MB-435 melanoma; 104% in the test on SW-620 colon; 103% with MCF7 breast; 108% in the test on HCT-116 colon. Besides, the growth in the test with HCC-2998 colon is 99.5%; in the test on KM12 colon, 104%.

With `CCOc1ccc(Cc2nccc3cc(OCC)c(OCC)cc23)cc1OCC`, the growth was 39.1% in the test on T-47D breast; 49.1% in the test on BT-549 breast; 60.2% in the test with MDA-MB-435 melanoma; 39.1% in the test on SW-620 colon; 72.7% in the test on MCF7 breast; 26.5% in the test on HCT-116 colon. Also, the growth is 52.2% in the test with HCC-2998 colon and 49.3% in the test on KM12 colon.

Regarding `CCc1cccc(-c2ccccc2)c1`, the growth with T-47D breast is 110%; in the test with BT-549 breast, 97.1%; in the test on MDA-MB-435 melanoma, 109%; in the test with SW-620 colon it was 99.8%; in the test with MCF7 breast, 105%; in the test on HCT-116 colon, 98.8%. The figures for the growth in the test with HCC-2998 colon and with KM12 colon were 110% and 102%, respectively.

For `Nc1c(C(=O)O)[nH]c(=O)[nH]c1=O`, the growth is 104% in the test with T-47D breast; 107% with BT-549 breast; 108% with MDA-MB-435 melanoma; 108% in the test with SW-620 colon; 95.6% with MCF7 breast; 96.8% in the test on HCT-116 colon. Besides, the growth with HCC-2998 colon is 105%; in the test with KM12 colon, 106%.

With `CC(=O)n1cc(/C=C2\N=C(c3ccc(Cl)cc3)N(c3ccc(S(=O)(=O)Nc4nccs4)cc3)C2=O)c2ccccc21`, the growth in the test on T-47D breast was 55.3%; in the test on BT-549 breast, 92.8%; in the test on MDA-MB-435 melanoma, 77%; in the test on SW-620 colon, 96.2%; in the test with MCF7 breast, 49.8%; with HCT-116 colon it was 92.6%. The growth with HCC-2998 colon is 107%; in the test with KM12 colon, 69.9%.

`CC(C)[C@@H]1NC(=O)[C@]2(C)CSC(=N2)c2ccnc(c2)CNC(=O)C[C@@H](/C=C/CCS)OC1=O`: the growth in the test with T-47D breast was -24.6% (active); with BT-549 breast, 42.7%; in the test on MDA-MB-435 melanoma, 5.07% (active); in the test with SW-620 colon it was 4.68% (active); with MCF7 breast, 16.1%; in the test with HCT-116 colon it was -39.2% (active). For the same compound, the figures for the growth in the test on HCC-2998 colon and in the test on KM12 colon were -66.5% (active) and 6.09% (active), respectively.

As to `COc1ccc(C(=O)NC(=O)Nc2ccc3c(c2)NC(=O)/C3=C\c2[nH]c(C)c(CCC(=O)O)c2C)c(F)c1`, the growth in the test with T-47D breast is 21.5%; with BT-549 breast it was 11.2%; in the test on MDA-MB-435 melanoma it was 53.8%; in the test with SW-620 colon, 38.5%; in the test on MCF7 breast, 45.3%; with HCT-116 colon it was 28.3%. The growth with HCC-2998 colon was 46.8%; in the test with KM12 colon, 15.5%.

`O=C(Nc1ccccc1F)Nc1ccccc1Cl`: the growth with T-47D breast is 72.5%; with BT-549 breast, 85.7%; in the test on MDA-MB-435 melanoma, 97.4%; with SW-620 colon, 96.2%; in the test with MCF7 breast it was 90.5%; in the test with HCT-116 colon, 101%. Also, the growth in the test with HCC-2998 colon is 99.2%; in the test on KM12 colon it was 83.5%.

On to `CC(=O)CC/C=C(\C)[C@H](O)[C@H](C)C(=O)O[C@H]1C[C@H](C)C=C2C=C[C@@]3(C)O[C@@H](O)CC(=O)[C@]3(C)[C@H]21`, for which the growth was -26.6% (active) with T-47D breast; -57% (active) in the test on BT-549 breast; -88.3% (active) in the test with MDA-MB-435 melanoma; 1.02% (active) with SW-620 colon; -4.71% (active) in the test on MCF7 breast; -20.3% (active) in the test with HCT-116 colon. The values for the growth in the test with HCC-2998 colon and in the test on KM12 colon were -81.9% (active) and -10% (active), respectively.
